# Unmarked numbers belong to inactive results. Results filed as inconclusive are left out. Entries that show only a call come without a potency. Activity calls are given as the source filed them. Unless noted, calls come from the whole dose curve; as a rule, active = well fitted curve in the direction sought with a large enough effect in the repeat runs; inconclusive = weak or mixed curves; inactive = no such curve, though single readings can be large; an effect the other way counts as inactive or inconclusive.
# Tests used:
# [1] = qHTS assay for small molecule agonists of the p53 signaling pathway (AID 651631; calls by dose curve; note: nearly all actives have a fitted effect of over 15% in size)
# Method in brief: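 Testing took place in human colorectal HCT-116 cells with stable p53RE-driven beta-lactamase. After 16 h of compound exposure at 37 °C, a FRET substrate was added and fluorescence recorded 2 h later.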
# [2] = qHTS assay for small molecules that induce genotoxicity in human embryonic kidney cells expressing luciferase-tagged ATAD5 (AID 651632); note: nearly all actives have a fitted effect of over 15% in size
# Method in brief: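 Test compounds were delivered by pin tool onto HEK293T reporter cells (2,000/well) expressing ATAD5 fused to luciferase. After 16 hr at 37C, 5% CO2, Amplite was added for 30 min at room temperature and luminescence was measured.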
# [3] = qHTS assay for small molecule agonists of the p53 signaling pathway - cell viability (AID 651633; calls by dose curve; note: nearly all actives have a fitted effect of over 30% in size)
# Method in brief: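 Viability counter-read: CellTiter-Glo luminescence (30 min, room temperature) in the same p53RE-bla plates. These plates had been exposed to compounds for 16 h at 37 C.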
# [4] = qHTS assay for small molecules that induce genotoxicity in human embryonic kidney cells expressing luciferase-tagged ATAD5 - cell viability (AID 651634; calls by dose curve; note: nearly all actives have a fitted effect of over 25% in size; note: potency is the fitted concentration of half-maximal effect)
# Method in brief: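 Quantitative high-throughput format. HEK293T cells expressing ATAD5 fused to luciferase were plated at 2,000 cells/well and treated 15.5 hr with compound versus DMSO. Viability was determined by fluorescent live-cell protease substrate, 30 min at 37C.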
# [5] = qHTS assay for small molecule disruptors of the mitochondrial membrane potential - cell viability (AID 720634; calls by dose curve;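 note: human HepG2 liver cancer cells; nearly all actives have a fitted effect of over 20% in size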)
# Method in brief: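 Same-well counter-screen: following the MMP dye addition, CellTiter-Glo was added to 1 hr compound-treated HepG2 cells and luminescence read after 30 min at room temperature.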
# [6] = qHTS assay for small molecule disruptors of the mitochondrial membrane potential (AID 720635)
# Method in brief: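 Mitochondrial membrane potential tracked with Mito-MPS dye, red aggregates (ex 540/em 590 nm) against green monomers (ex 490/em 535 nm). Compound treatment 1 hr at 37C, dye 30 min in HepG2.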
# [7] = qHTS assay to test for compound auto fluorescence at 590 nm (red) in HepG2 cells (AID 720674)
# Method in brief: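 Red autofluorescence (Ex/Em 540/590 nm, Rose Bengal sodium equivalents) was measured in HepG2 cells, 2,000 per well in MEM plus 10% FBS, plated overnight at 37 C. Readings were taken 1 hr after adding 23 nL compound or DMSO, at 37 C and 5% CO2.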
# [8] = qHTS assay to test for compound auto fluorescence at 535 nm (green) in HepG2 cells (AID 720675)
# [9] = qHTS assay to test for compound auto fluorescence at 590 nm (red) in HEK293 cells (AID 720679)
# Method in brief: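 Autofluorescence equivalency to Rose Bengal sodium, 540/590nm, in HEK293 cells exposed overnight to 23 nL compound per well.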
# [10] = qHTS assay to test for compound auto fluorescence at 535 nm (green) in HEK293 cells (AID 720680)
# [11] = qHTS assay to test for compound auto fluorescence at 460 nm (blue) in HEK293 cell free culture (AID 720681)
# Method in brief: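 Blue fluorescence (Ex 405/Em 460 nm, triamterene-equivalent) was read immediately after pin transfer of compound or DMSO into medium (DMEM, 10% FBS) without cells.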
# [12] = qHTS assay to test for compound auto fluorescence at 535 nm (green) in HEK293 cell free culture (AID 720682)
# Method in brief: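 DMEM + 10% FBS, cell-free; cpd or DMSO pinned in; Ex485/Em535 read; output as fluorescein-equivalent signal.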
# [13] = qHTS assay to test for compound auto fluorescence at 590 nm (red) in HEK293 cell free culture (AID 720683)
# Method in brief: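 Red-channel autofluorescence of compounds in culture medium (DMEM, 10% FBS), no cells, measured at 540/590 nm. Rose Bengal sodium is the reference fluorophore for equivalence.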
# [14] = qHTS assay to test for compound auto fluorescence at 590 nm (red) in HepG2 cell free culture (AID 720684)
# Method in brief: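 No cells present: MEM + 10% FBS only. Compound pinned in, red label read (540/590 nm). Activity = fluorescence equivalent to Rose Bengal sodium.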
# [15] = qHTS assay to test for compound auto fluorescence at 460 nm (blue) in HepG2 cell free culture (AID 720685)
# Method in brief: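 Cell-free plates of MEM plus 10% FBS received 23 nL compound or DMSO vehicle; blue-channel (405/460 nm) intensity scored against triamterene as reference fluorophore.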
# [16] = qHTS assay to test for compound auto fluorescence at 535 nm (green) in HepG2 cell free culture (AID 720686)
# [17] = qHTS assay to test for compound auto fluorescence at 460 nm (blue) in HepG2 cells (AID 720687)
# Method in brief: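 Blue-channel autofluorescence (Ex/Em 405/460 nm, triamterene-equivalent) was measured after 1 hr compound exposure at 37 C, 5% CO2. Cells were HepG2, plated overnight at 37 C in MEM plus 10% FBS.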
# [18] = target: Glucocorticoid receptor (Homo sapiens) (UniProt P04150); experiment: qHTS assay to identify small molecule agonists of the glucocorticoid receptor (GR) signaling pathway (AID 720691; active = well fitted activation curve with a large enough effect in the signal ratio in the repeat runs, not every such curve was filed as active; the % refers to the signal ratio); conditions: GR-bla HeLa, beta-lactamase reporter ratio, 18 h; activation: at 62.4 µM (top of the series) unless noted
# Method in brief: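 A HeLa cervical cancer line expressing GR and a glucocorticoid response element-driven beta-lactamase gene is treated with compounds for 18 h; LiveBLAzer B/G FRET substrate is then applied and fluorescence read.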
# [19] = target: Glucocorticoid receptor (Homo sapiens) (UniProt P04150); experiment: qHTS assay to identify small molecule antagonists of the glucocorticoid receptor (GR) signaling pathway (AID 720692; active = well fitted inhibition curve with a large enough effect in the signal ratio in the repeat runs, not every such curve was filed as active; the % refers to the signal ratio)
# Method in brief: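 GRE-bla HeLa line, dex-stimulated (5 nM final). Compound exposure 18 h, 37 C. Beta-lactamase FRET read after 2 h RT substrate.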
# [20] = qHTS assay to test for compound auto fluorescence at 460 nm (blue) in HEK293 cells (AID 720678)
# Method in brief: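 Auto fluorescence in the blue band was quantified as triamterene equivalency. HEK293 cells were seeded at 2,000/well, dosed after a 4-5 hr attachment, and kept overnight at 37C before the 405/460 nm reading.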
# Sequence of Glucocorticoid receptor (Homo sapiens) (P04150 whole entry, looked up): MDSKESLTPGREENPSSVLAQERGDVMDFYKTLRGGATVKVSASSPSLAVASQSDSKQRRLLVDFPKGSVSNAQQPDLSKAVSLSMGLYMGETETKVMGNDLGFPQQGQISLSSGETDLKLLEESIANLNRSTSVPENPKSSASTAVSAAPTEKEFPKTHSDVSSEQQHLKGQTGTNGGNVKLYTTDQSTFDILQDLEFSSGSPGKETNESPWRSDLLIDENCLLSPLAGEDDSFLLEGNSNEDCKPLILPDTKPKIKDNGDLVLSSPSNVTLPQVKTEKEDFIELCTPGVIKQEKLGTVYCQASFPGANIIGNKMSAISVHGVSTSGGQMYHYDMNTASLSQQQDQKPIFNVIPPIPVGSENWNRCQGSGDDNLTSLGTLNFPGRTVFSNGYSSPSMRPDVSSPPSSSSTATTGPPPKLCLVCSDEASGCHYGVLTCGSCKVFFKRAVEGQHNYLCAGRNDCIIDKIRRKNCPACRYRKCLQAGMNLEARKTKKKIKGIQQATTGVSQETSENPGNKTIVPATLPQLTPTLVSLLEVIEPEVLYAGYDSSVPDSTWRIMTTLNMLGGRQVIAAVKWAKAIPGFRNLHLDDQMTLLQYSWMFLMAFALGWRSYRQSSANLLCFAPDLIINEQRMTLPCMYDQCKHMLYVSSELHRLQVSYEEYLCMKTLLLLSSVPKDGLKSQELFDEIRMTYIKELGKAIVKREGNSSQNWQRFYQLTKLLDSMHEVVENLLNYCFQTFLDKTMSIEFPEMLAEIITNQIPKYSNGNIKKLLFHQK
SMILES,Potency [1],Potency [2],Potency [3],Potency [4],Potency [5],Potency [6],Potency [7],Potency [8],Potency [9],outcome [10],outcome [11],outcome [12],Potency [13],Potency [14],outcome [15],Potency [16],outcome [17],Potency [18],Potency [19],outcome [20]
O=C(OCCCCCCOC(=O)c1ccccc1)c1ccccc1,inactive,inactive,inactive,inactive,inactive,inactive,inactive,inactive,inactive,inactive,inactive,inactive,inactive,inactive,inactive,inactive,inactive,inactive,inactive,–
CCCCC(CC)COC(=O)COc1ccc(Cl)cc1Cl (stereo not given),inactive,inactive,inactive,inactive,inactive,inactive,–,inactive,inactive,inactive,inactive,inactive,inactive,inactive,inactive,inactive,inactive,inactive,inactive,–
C[N+](C)(C)CCOC(=O)CCC(=O)OCC[N+](C)(C)C,inactive,inactive,inactive,inactive,inactive,inactive,inactive,inactive,inactive,inactive,inactive,inactive,inactive,inactive,inactive,inactive,inactive,inactive,–,inactive
Cc1ncc(CO)c(C=O)c1O,inactive,inactive,inactive,inactive,inactive,inactive,inactive,inactive,inactive,inactive,inactive,inactive,–,inactive,inactive,inactive,inactive,inactive,inactive,–
Cc1cc(C(=O)O)ccc1[N+](=O)[O-],inactive,inactive,inactive,inactive,inactive,inactive,inactive,inactive,inactive,inactive,inactive,inactive,inactive,inactive,inactive,inactive,inactive,inactive,–,–
O=[N+]([O-])c1ccc(NCCO)c(OCCO)c1,inactive,inactive,inactive,61.2 µM (active),inactive,inactive,–,inactive,–,–,inactive,inactive,inactive,inactive,inactive,inactive,inactive,inactive,inactive,inactive
NCc1ccccc1Sc1ccccc1CO,inactive,inactive,inactive,inactive,inactive,inactive,inactive,inactive,–,–,inactive,inactive,inactive,inactive,inactive,inactive,inactive,–,–,inactive

# — PubChem BioAssay (Tox21)
